# Measurements published in PubChem BioAssay AID1851 (National Center for Advancing Translational Sciences (NCATS), 2009).
# About 2,600 (16%) of roughly 16,000 compounds were called active. Roughly 20% stayed inconclusive and do not appear here. The call rests on the fitted dose curve; in most records, active means well fitted curve in the direction sought with a large enough effect; inconclusive means small, poorly fitted or top-dose-only effect, or effect the other way; inactive means no such curve, though single readings can be large or run the other way. These entries were drawn from the full list.
# Biological target: Cytochrome P450 2D6 (Homo sapiens) (UniProt P10635)
# Sequence (P10635 whole entry, looked up): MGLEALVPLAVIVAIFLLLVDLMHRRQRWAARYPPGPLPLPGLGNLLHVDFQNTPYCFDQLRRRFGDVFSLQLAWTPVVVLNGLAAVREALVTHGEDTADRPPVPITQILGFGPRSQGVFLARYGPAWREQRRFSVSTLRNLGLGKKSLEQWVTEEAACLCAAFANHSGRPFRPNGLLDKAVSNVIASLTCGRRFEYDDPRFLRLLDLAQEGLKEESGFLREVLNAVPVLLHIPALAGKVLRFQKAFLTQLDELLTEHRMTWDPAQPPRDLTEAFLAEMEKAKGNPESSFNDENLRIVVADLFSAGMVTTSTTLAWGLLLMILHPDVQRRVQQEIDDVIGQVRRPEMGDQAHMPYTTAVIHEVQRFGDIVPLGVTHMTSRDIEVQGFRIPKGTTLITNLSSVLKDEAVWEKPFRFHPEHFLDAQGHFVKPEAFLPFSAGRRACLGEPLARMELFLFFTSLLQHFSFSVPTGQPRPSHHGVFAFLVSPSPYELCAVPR
# Assay: Cytochrome panel assay with activity outcomes
# Conditions: recombinant CYP, pro-luciferin dealkylation, luminescence, p450-cyp2d6; series mostly up to 57.1 µM; activity, negative = inhibition: at the top concentration
# On the % scale 0 is the no-effect control and ±100 the full control effect.
Compound,"activity, negative = inhibition",AC50
Cc1cc(C)c2cc(C#N)c(NCCOC(=O)c3ccccc3C)nc2c1,6.66% (inactive),–
N[C@@H](COP(=O)(O)O)C(=O)O,13.7% (inactive),–
COC(=O)N1CCC2(CCN(C(=O)Nc3cccc(F)c3)CC2)CC1,–,10 µM (active)
Cc1ccc2cc3cc(C(=O)N4CCCCC4C)oc3nc2c1 (centres undefined),-7.91% (inactive),–
Cn1cc(/C=N/n2cnc3sc4c(c3c2=O)CCCC4)c2ccccc21,-12.6% (inactive),–
O=C(c1ccncc1)N1CCC2(CC1)CCN(C(c1ccccc1)c1ccccc1)CC2,–,3.16 µM (active)
CCCCSc1nnc(-c2cc3c(C(F)(F)F)nn(C)c3s2)n1C,-3.58% (inactive),–
O=C(N/N=C1/C[C@@H](O)[C@@H](O)[C@@H]2[C@H]3C(=O)N(c4ccc(F)cc4F)C(=O)[C@@H]3CC[C@H]12)OCc1ccccc1,-17.3% [at 11.4 µM] (inactive),–
COc1ccc(-n2c(=O)cnc3cnc(Oc4ccccc4)nc32)cc1,-3.04% (inactive),–
O=C(Cn1ccc(=O)[nH]c1=O)Nc1ccc(C(=O)O)c(O)c1,-2.13% [at 11.4 µM] (inactive),–
O=C(NCc1ccc2c(c1)OCO2)C1CC(c2cccc(Br)c2)=NO1 (centres undefined),–,0.891 µM (active)
CCOC(=O)N/N=C1/C[C@@H](O)[C@@H](O)[C@@H]2[C@@H]3C(=O)N(C(C)(C)C)C(=O)[C@H]3CC[C@@H]12,-10.6% [at 11.4 µM] (inactive),–
N#CCCn1c(=O)c(-c2ccccc2)nc2cnc(Nc3ccccc3)nc21,4.06% (inactive),–
CCOc1[nH]n(-c2ccc(Cl)cc2)c(=O)c1C=Nc1ccc(O)cc1,11.1% (inactive),–
CCOC(=O)c1c(C)nc2c(c1-c1ccccc1)C(=O)CCC2,-6.08% (inactive),–
Cn1c(/C=N/NC(=O)c2ccccc2Br)nc2ccccc21,-16.1% (inactive),–
CC(=O)c1cc(C#N)c(Oc2cccc(C(F)(F)F)c2)nc1C,-61.5% (inactive),–
CN(C)CCNS(=O)(=O)N(C)C,5.07% [at 11.4 µM] (inactive),–
Cc1cc(NC(=O)C2CCCCC2)nc2c1c(=O)oc1ccccc12,–,20 µM (active)
CN1CCN([C@@H](c2ccccc2)c2ccc(Cl)cc2)CC1,–,2 µM (active)
O=C(OCn1ncc(Cl)c(Cl)c1=O)c1cccc(C(F)(F)F)c1,-11.7% (inactive),–
CN(C)Cc1ccccc1-c1nccc(N(C)C)n1,–,1 µM (active)
CC(CCc1ccccc1)NC(=O)C(=O)NCCO (centres undefined),22.2% (inactive),–
CCCCCSc1nnc(C)c(=O)[nH]1,9.5% (inactive),–
Cc1sc(N/N=C/C=C/c2ccccc2)nc1-c1ccccc1,-10.8% (inactive),–

Compound,"activity, negative = inhibition",AC50
c1ccc(CNc2ncnc3ccc(-c4cccnc4)cc23)cc1,–,10 µM (active)
COc1cccc(-c2nc(N(C)Cc3ccco3)c3ccccc3n2)c1,–,5.01 µM (active)
CCOC(=O)[C@H](CCc1ccccc1)N[C@@H](C)C(=O)N1CCC[C@H]1C(=O)O,3.29% [at 25.6 µM] (inactive),–
O=C(Nc1ccccc1)c1cc(-n2cnnc2)ccc1Cl,-7.55% (inactive),–
Cc1cccc2c1Oc1ccccc1[C@@H]2NC(=O)c1ccc([N+](=O)[O-])cc1,13.1% [at 11.4 µM] (inactive),–
COc1ccc(C(=O)N2CCC[C@@]3(CCN(Cc4cc(C(F)(F)F)cc(C(F)(F)F)c4)C3)C2)cc1,-10.6% (inactive),–
Cc1ccc(-c2ccc(=O)n(CC(=O)NCCN(C)C)n2)cc1,-7.07% (inactive),–
O=C(Nc1ccccc1[N+](=O)[O-])C1C(c2ccccc2)=C1c1ccccc1,15.3% (inactive),–
C[C@@H]1C[C@@H]2[C@H]3CCC4=CC(=O)C=C[C@]4(C)[C@]3(Cl)[C@@H](O)C[C@@]2(C)[C@@]1(O)C(=O)CO,15% (inactive),–
O=CN1CCN(C[C@H](O)CN2CCCCC2)CC1,9.19% [at 11.4 µM] (inactive),–
CC(C)NC(=O)c1ccc2c(=O)n(Cc3ccco3)c(=S)[nH]c2c1,-2.05% (inactive),–
Cc1oc(=O)c(NC(=O)c2ccccc2)cc1C(=O)c1ccccc1,-15.9% (inactive),–
CC[C@H](CN(C)C)C(=O)c1ccco1,-4.86% [at 11.4 µM] (inactive),–
CC(=O)c1cccc(NC(=O)Oc2ccccc2)c1,–,inactive
O=C(CN1CCN(c2ncccn2)CC1)NCCC1=CCCCC1,–,2.82 µM (active)
CON/C=C(\C=Nc1ccccc1)c1ncc(C(F)(F)F)cc1Cl,6.49% (inactive),–
O=C(CS(=O)c1cccc(Cl)c1)Nc1ccccc1Cl (centres undefined),-31.7% (inactive),–
O=[N+]([O-])c1cc(/C=N/N2CCN(C3c4ccccc4-c4ccccc43)CC2)ccc1Cl,-0.998% (inactive),–
CN1CCN(c2ncc3nc(-c4ccc(Cl)cc4)c(=O)n(C4CC4)c3n2)CC1,8.63% (inactive),–
CC(NC(=O)OCc1ccccc1)C(=O)NCC1CCCO1 (centres undefined),13.2% (inactive),–
CCOC(=O)c1cc(CC)sc1NC(=O)c1cc(OCC)c(OCC)c(OCC)c1,-1.3% (inactive),–
NC(=O)C1(N2CCCCC2)CCN(C(=S)Nc2ccc(Cl)cc2)CC1,18.5% (inactive),–
CN1CCN(CCCNC(=O)C2CCN(c3nnc(-n4cccc4)s3)CC2)CC1,-2.02% (inactive),–
c1ccc(NCCSc2nc3ccccc3s2)cc1,1.99% [at 11.4 µM] (inactive),–
